CYP2C19 activ – cytochrome P450 2C19 (human) activation. P33261. recombinant CYP2C19, luciferin-H EGE luminescence; active compounds read high; 0 = fully inhibited enzyme, 1 = untreated enzyme. activation factor at 5 µM. 96,000 tested, under 10 active. AID 1025;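 active = activation factor of at least 2 at 5 µM in the primary screen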
Target sequence (P33261 whole entry, looked up): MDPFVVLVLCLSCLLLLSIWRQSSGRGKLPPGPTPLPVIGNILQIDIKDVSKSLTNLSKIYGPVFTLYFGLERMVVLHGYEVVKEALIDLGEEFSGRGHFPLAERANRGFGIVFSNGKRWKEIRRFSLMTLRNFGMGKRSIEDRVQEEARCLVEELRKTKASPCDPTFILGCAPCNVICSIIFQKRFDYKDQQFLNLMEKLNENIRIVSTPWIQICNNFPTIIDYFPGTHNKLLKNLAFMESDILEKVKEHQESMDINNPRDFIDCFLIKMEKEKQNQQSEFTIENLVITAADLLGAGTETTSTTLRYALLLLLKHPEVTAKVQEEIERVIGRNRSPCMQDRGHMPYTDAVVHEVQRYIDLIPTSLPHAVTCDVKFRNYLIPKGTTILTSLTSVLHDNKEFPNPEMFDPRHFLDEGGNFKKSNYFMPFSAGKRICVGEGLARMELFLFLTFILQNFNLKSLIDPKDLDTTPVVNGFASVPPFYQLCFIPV
Pyk2 oligo antag – blocks oligomerization of human Pyk2 in cells; Q293 cells, Pyk2 FERM NanoBiT luminescence; active compounds read low; z-score (the deposit names both 25 µM and 10 µM); actives 0.83% (n = 99,000); AID 1347419;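 active = Z-score of -3 or lower, scaled per plate to the spread of control and sample wells; inactive = z-score above -3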;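 also: negative z-score means lost luminescence so less FERM oligomerization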
Cav3 T inh – blocks human Cav3.2 T-type calcium channel. O95180. Cav3.2-expressing cells, Fluo-4 calcium fluorescence FDSS; active compounds read low. B-score at 10 µM. actives 4% (n = 100,000). AID 449739;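 active = single-dose well whose peak fluorescence ratio is a statistical outlier from its plate by either plate-standardised score or position-corrected B-score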
CYP2C9 activ – CYP2C9 (human) activation. P11712. recombinant CYP2C9, luciferin-H conversion, luminescence; active compounds read high; factor 1 = untreated enzyme, 0 = blocked. activation factor at 5 µM. actives 1.4% (n = 96,000). AID 1024;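 active = activation factor of 2 or more for CYP2C9 at a 5 µM dose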
CYP2C19 inh – inhibitors of human CYP2C19; actives 21% (n = 96,000); inhibition, % at 5 µM; P33261; CYP2C19 Supersomes, luciferin-H EGE luminescence, 30 min; AID 778;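 active = CYP2C19 inhibition above a set limit at 5 µM in the primary screen, cut at about 50% in these data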
CYP2C9 inhib – inhibitors of human CYP2C9; P11712; CYP2C9 Supersomes, luciferin-H conversion, luminescence; inhibition, % at 5 µM; actives 20% (n = 96,000); AID 777;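 active = blocking of liver enzyme CYP2C9 beyond about 50% at 5 µM, limit read from the data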
Of the large screens only hits and unclear results are named; the others gave an inactive call. An excerpt weighted towards active compounds, which were near 27% of everything screened.

COCCn1c(SCc2nc3sc(C(=O)OC)c(C)c3c(=O)[nH]2)nc2ccccc21	CYP2C19 inh 74, CYP2C9 inhib 91
COC(=O)c1cccnc1N1CCN(c2ccccc2F)CC1	CYP2C19 inh 82.1
Cc1csc(SCC(=O)Nc2nc3ccccc3s2)n1	CYP2C19 inh 92.1, CYP2C9 inhib 94.4
O=C(/C=C/c1ccccc1)NNC(=O)c1cccc(Cl)c1	none
O=C(OCc1nnc(-c2ccccc2)o1)c1ccc2c(c1)OCCO2	CYP2C9 inhib 58
N#CCCC12CCCCC1=Nc1ccccc12 (configuration not stated)	none
COc1ccc(N(C)C2=NS(=O)(=O)c3ccccc32)cc1	CYP2C19 inh 72.1
Clc1ccc2[nH]c3c(c2c1)CCc1cn[nH]c1-3	CYP2C9 inhib 55
CSc1nc2cc(Oc3cccc(Cl)c3Cl)c(Cl)cc2[nH]1	none (no result: CYP2C19 activ, Pyk2 oligo antag, CYP2C9 activ, CYP2C19 inh, CYP2C9 inhib)
COc1ccc(C2CC(=O)C3=C(C2)NC(C)=C(C#N)C3c2ccc(N(C)C)cc2)cc1 (configuration not stated)	CYP2C19 inh 64.3, CYP2C9 inhib 87.4
COc1ccc(C(=O)/C=C/c2cn(CN3CCN(C)CC3)c3ccccc23)cc1	CYP2C19 inh 66.6, CYP2C9 inhib 68.5 (no result: Cav3 T inh)
Cc1c(Cl)ccc2c1NC(=O)[C@]21N[C@@H](CCC(N)=O)[C@H]2C(=O)N(c3ccc(F)cc3)C(=O)[C@H]21	none
CC1(C)CC(=O)C(C=NC2CCCCC2)=C(O)C1	none
COc1ccc(S(=O)(=O)N/N=C(/C)c2cccc(NC(=O)c3ccccc3Cl)c2)cc1	CYP2C19 inh 97, CYP2C9 inhib 95 (no result: Cav3 T inh)
O=C(CCCn1c(=S)[nH]c2ccccc2c1=O)N1CCCCC1	CYP2C19 inh 81.4
COc1cc(S(=O)(=O)N2CCN(c3ccc(F)cc3)CC2)ccc1Cl	Pyk2 oligo antag -3.28
CC(Oc1ccc(Cl)cc1Cl)C(=O)N(Cc1ccco1)C1CCS(=O)(=O)C1 (configuration not stated)	none
O=C(COC(=O)c1ccccc1OCc1ccccc1Cl)NC1CC1	CYP2C19 inh 53.0
Cc1nc2c(Cl)cccc2[nH]1	none
Cc1nc2ccccn2c1C(=O)N/N=C/c1cc(C)n(-c2ccc(Br)cc2)c1C	none (no result: CYP2C19 activ, CYP2C9 activ, CYP2C19 inh, CYP2C9 inhib)
CC(=O)Nc1ccc(S(=O)(=O)NCc2ccc3[nH]c(C)cc3c2)cc1	CYP2C9 inhib 85 (no result: Pyk2 oligo antag)
CCCn1c(NC(=O)C2COc3ccccc3O2)nc2ccccc21 (configuration not stated)	none
Cc1cc(F)ccc1S(=O)(=O)Nc1ccccc1C(=O)Nc1ccccc1N1CCOCC1	Cav3 T inh -5.95, CYP2C19 inh 83.3, CYP2C9 inhib 86.8
O=C(CSCc1ccc(Cl)cc1)Nc1ccc2c(c1)OCO2	Cav3 T inh -5.65 (no result: CYP2C19 activ, CYP2C9 activ, CYP2C19 inh, CYP2C9 inhib)
CCN(N=O)[C@@H](Cc1ccccc1)CN(N=O)[C@@H](Cc1ccccc1)CN(C)N=O	none (no result: CYP2C19 activ, Pyk2 oligo antag, CYP2C9 activ, CYP2C19 inh, CYP2C9 inhib)
CCOC(=O)N1CCC(Nc2nc3ccccc3nc2NS(=O)(=O)c2ccc(Cl)cc2)CC1	CYP2C9 inhib 95
Cc1[nH]nc2c1-c1nc3ccccc3nc1C(C)(C)C2	CYP2C19 inh 67.6
CCCn1c(SCC(=O)N2CCc3ccccc3C2)nc2c1c(=O)n(C)c(=O)n2C	none
CC(C)(C)N=Cc1cc(-c2ccccc2)sc1O	none
OC1(c2ccc3ccccc3c2)CCN(Cc2ccccc2)C1 (configuration not stated)	CYP2C19 inh 79.9
O=C(CN1C(=O)c2cccc3cccc1c23)NCc1ccccn1	CYP2C9 activ 2.8
Cc1cccc(NC(=S)c2nc3ccccc3s2)c1	none (no result: Cav3 T inh)
O=C(Nc1nnc(C2CCCC2)s1)C1CCN(S(=O)(=O)c2ccc(Cl)cc2)CC1	none (no result: CYP2C19 activ, CYP2C9 activ, CYP2C19 inh, CYP2C9 inhib)
CC(=O)c1c(OC(=O)c2ccco2)c2ccccc2n1C	CYP2C19 inh 62.5 (no result: Cav3 T inh)
CC(C)=CC(=O)OCC(=O)Nc1ccc(Cl)cn1	none
CCn1cc([N+](=O)[O-])c(C(=O)Nc2cc(C)on2)n1	none (no result: Cav3 T inh)

Compound activity as filed in PubChem.
